Experimental data taken from PubChem BioAssay.
Values joined by “and” are separate entries in the source; they are usually repeats but may differ in a detail not shown here. Identical values can stand only once. Active and inactive are the calls of the source. Cut-off read from the data, not from the text of the source, unless noted: active = parasite load remaining mostly below about 12% (no sharp cut-off); inactive = mostly above about 10%.

Key:
[1] = compounds altering viability of human ES cells (AID 493140; call rule not given here;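 note: cells exposed to compounds for four days before counting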); settings: human embryonic stem cell survival screen; stronger effect = higher value
[2] = P. berghei load reduction in hepatocytes – cell-based, HepG2, luciferase luminescence, HepG2 viability, primary screen (AID 624349);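 note: 100% = mean of DMSO negative control wells on the same plate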; settings: P. berghei liver stage in HepG2, luciferase luminescence, concentration not given here; parasite load remaining: stronger effect = lower value; viability: measured here: HepG2 viability without parasites
[3] = Wnt pathway potentiators raising nuclear beta-catenin – imaging, WNT3A-conditioned medium, mouse C2C12, NPC library, primary screen (AID 1117326; in the data active = nuclear beta-catenin stimulation mostly above about 4.2%, no sharp cut-off; inactive = mostly below about 10%); settings: stronger effect = higher value
[4] = stimulators of insulin release from INS-1E, primary screen, cell-based, 5 mM glucose, NPC library (AID 1117329;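 active = compound raises insulin release from rat beta cells at 5 mM glucose, no numeric limit stated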); settings: rat INS-1E insulin secretion, at 10 µM, stronger effect = higher value
[5] = growth inhibition of GSK3B-pretreated HCT116 cells – cell-based, CellTiter-Glo, 0.2 to 20 µM (AID 1117336;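 active = compounds lowering colon cancer cell viability after pretreatment blocking the GSK3B kinase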); settings: HCT116 viability after GSK3B inhibitor, at 20 µM, stronger effect = higher value
[6] = inhibition of endothelial tube formation, primary screen, imaging, VEGF stimulated, CD31 staining, tube area, NPC library (AID 1117340;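 active = compound that reduces growth-factor-driven endothelial tube area in a mixed cell culture, no cutoff stated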); settings: VEGF-stimulated ADSC/ECFC co-culture, at 10 µM, stronger effect = higher value
[7] = GLP1 release stimulators, primary, NCI-H716, NPC library (AID 1117341;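 active = compound raises GLP1 secretion from the human gut endocrine cells, with no numeric limit stated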); settings: NCI-H716 cells, at 10 µM, stronger effect = higher value
[8] = HCT116 colon cancer cell growth inhibition, primary screen, CellTiter-Glo luminescence, NPC library (AID 1117342;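 active = compounds that lower survival of HCT116 colon cancer cells in the luminescence readout, no numeric limit stated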); settings: at 20 µM (top of the series)
[9] = reduced SW480 viability measured with CellTiter-Glo, NPC library, primary (AID 1117343;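 active = compounds that lower viability of the colon cancer cells in the luminescence readout, with no numeric limit stated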); settings: CellTiter-Glo luminescence; at 20 µM (top of the series) unless noted
[10] = NPC library primary testing for decreased DLD-1 cell viability via CellTiter-Glo (AID 1117346;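 active = compounds that lower survival of DLD-1 colon cancer cells in the luminescence readout, no cutoff given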); settings: DLD-1 viability, CellTiter-Glo luminescence; at 20 µM (top of the series)
[11] = EMT-state selective cytotoxicity in co-culture – imaging, PC-3E GFP, TEM4-18 mCherry, primary screen (AID 1345086;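 active = compounds killing one labelled cell type while sparing the other, by normalised counts and ratio limits, not self-fluorescent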;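 for all read-outs here: cells exposed to compound for 72 h before imaging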;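 for red/green cell ratio (normalised): normalised mesenchymal count divided by normalised epithelial count so high means epithelial killing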); settings: PC-3E GFP / TEM4-18 mCherry co-culture, imaging cell counts, at 1 µM; for red/green cell ratio (normalised): actives lie on both sides, counts scaled to control wells, 1 = unselective
[12] = viability loss with induced miR-34 in A549 – imaging, A549 dox-inducible miR-34, nuclei and caspase counts, primary screen (AID 1347080;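 active = compounds whose cell count with miR-34 switched on is under 0.7 times the count with it off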); settings: A549 miR-34 inducible, Hoechst nuclei count, 48 h
[13] = MELAS cybrid and Rieske KO viability enhancers – cell-based, MELAS cybrids, Rieske KO mouse fibroblasts, CellTiter-Glo, primary screen (AID 1508586;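 active = mean z-score across replicates of 1.96 or higher in either the MELAS or the Rieske mutant cell line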;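 note: z relative to plate mean and SD of compound and empty wells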); settings: low glucose
[14] = molecular target: NAD(+) hydrolase SARM1 (Homo sapiens) (UniProt Q6SZW1); test: blocking NAD cleavage by SARM1 SAM-TIR – cell lysate, NAD-Glo luminescence (AID 1508614;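 active = compound whose remaining NAD level is above about 45 nM, limit read from the data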;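 note: higher remaining NAD means stronger inhibition of SARM1 NADase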); settings: SAM-TIR HEK293T lysate NADase, at 1 µM, stronger effect = higher value
Chain of NAD(+) hydrolase SARM1 (Homo sapiens) (Q6SZW1 whole entry, looked up): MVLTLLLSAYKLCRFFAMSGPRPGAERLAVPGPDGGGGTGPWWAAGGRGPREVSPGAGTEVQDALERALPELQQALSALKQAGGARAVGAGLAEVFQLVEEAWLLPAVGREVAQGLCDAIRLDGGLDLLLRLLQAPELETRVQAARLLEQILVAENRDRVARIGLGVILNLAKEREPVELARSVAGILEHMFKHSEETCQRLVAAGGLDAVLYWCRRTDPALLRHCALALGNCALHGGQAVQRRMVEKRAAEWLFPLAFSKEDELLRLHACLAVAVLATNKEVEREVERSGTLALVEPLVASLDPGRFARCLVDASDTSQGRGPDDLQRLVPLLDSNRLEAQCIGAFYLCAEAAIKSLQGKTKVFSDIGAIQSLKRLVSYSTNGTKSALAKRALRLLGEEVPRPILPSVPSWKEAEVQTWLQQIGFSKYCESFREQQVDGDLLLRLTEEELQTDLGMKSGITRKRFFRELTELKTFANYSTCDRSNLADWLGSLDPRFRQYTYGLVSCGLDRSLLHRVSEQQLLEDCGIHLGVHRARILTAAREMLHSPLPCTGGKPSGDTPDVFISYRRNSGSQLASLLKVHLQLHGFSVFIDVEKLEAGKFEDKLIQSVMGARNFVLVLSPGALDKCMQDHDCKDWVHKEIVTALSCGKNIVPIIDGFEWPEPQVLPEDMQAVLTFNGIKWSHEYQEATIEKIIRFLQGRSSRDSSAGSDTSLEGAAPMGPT

[15] = measured here: epithelial PC-3E GFP cell survival
[16] = measured here: mesenchymal TEM4-18 mCherry cell survival
[17] = stronger effect = lower value, cell number ratio, induced over uninduced
[18] = measured here: relative caspase fold change +Dox/-Dox
[19] = measured here: total cells with miR-34 induction, stronger effect = lower value
[20] = measured here: total cells without miR-34 induction
[21] = MELAS cybrid survival, CellTiter-Glo 48 h, stronger effect = higher value
[22] = Rieske KO mouse fibroblast survival, CellTiter-Glo 72 h

With `O=C(CCCN1CCC(O)(c2ccc(Br)cc2)CC1)c1ccc(F)cc1` the survival [1] was 1.83 (inactive), the parasite load remaining [2] was 37.2% (inactive) and 72.5% (inactive) and 17.9% (inactive) and the viability [2] was 92.9% and 75.9% and 90.4%. The nuclear beta-catenin stimulation ([3]; at 10 µM) was 10.3% (inactive), the nuclear beta-catenin stimulation ([3]; stimulation, at 2 µM) was 1.8% and the insulin secretion stimulation [4] was 5.6% (active). The viability decrease [5] was -4.9% (inactive), the tube area decrease [6] was 24.2% (inactive) and the GLP1 secretion stimulation [7] was 2.1% (inactive). For the same molecule, the inhibition of viability [8] was 46.1% (inactive), the viability decrease (inhibition) [9] was 93.1% (active) and the viability decrease (inhibition) [10] was 54.3% (active). The red/green cell ratio (normalised) [11] was 0.73 (inactive), the normalised cell number [11, 15] was 1.27 and the normalised cell number [11, 16] was 0.93. For the same molecule, the fold change [12, 17] was 0.861 (inactive) and 0.851 (inactive), the fold change [12, 18] was 1.31 and 4.03 and the cell count [12, 19] was 8070 and 10200. The cell count [12, 20] was 9380 and 12000, the z-score [13, 21] was 0.333 (inactive) and the z-score [13, 22] was 0.0415. The remaining NAD [14] was 10 nM (inactive).
For `O=C(Nc1ccccc1)OCC(CN1CCCCC1)OC(=O)Nc1ccccc1` (stereo not given), the survival [1] was 16 (inactive), the parasite load remaining [2] was 59.3% (inactive) and 41.7% (inactive) and 36.2% (inactive) and the viability [2] was 79.1% and 91.5% and 107%. For the same molecule, the nuclear beta-catenin stimulation ([3]; at 10 µM) was -0.9% (inactive), the nuclear beta-catenin stimulation ([3]; stimulation, at 2 µM) was -0.9% and the insulin secretion stimulation [4] was 14.9% (inactive). The viability decrease [5] was 36.4% (inactive), the tube area decrease [6] was 1.6% (inactive) and the GLP1 secretion stimulation [7] was -0.5% (inactive). For the same molecule, the inhibition of viability [8] was 75.7% (active), the viability decrease (inhibition) [9] was 65.2% (active) and the viability decrease (inhibition) [10] was 32.3% (inactive). The red/green cell ratio (normalised) [11] was 0.79 (inactive), the normalised cell number [11, 15] was 1.18 and the normalised cell number [11, 16] was 0.92. The fold change [12, 17] was 0.99 (inactive) and 0.916 (inactive), the fold change [12, 18] was 1.08 and 5.69 and the cell count [12, 19] was 8030 and 11400. For the same molecule, the cell count [12, 20] was 8110 and 12500, the z-score [13, 21] was 0.475 (inactive) and the z-score [13, 22] was -0.0131. For the same molecule, the remaining NAD [14] was 10 nM (inactive).
For `O=S(=O)(O)NC1CCCCC1`, the nuclear beta-catenin stimulation ([3]; at 10 µM) was 0.2% (inactive), the nuclear beta-catenin stimulation ([3]; stimulation, at 2 µM) was 0.3% and the insulin secretion stimulation [4] was -1.6% (inactive). The viability decrease [5] was -5.65% (inactive), the tube area decrease [6] was -18.4% (inactive) and the GLP1 secretion stimulation [7] was -0.8% (inactive). The inhibition of viability [8] was -5.4% (inactive), the viability decrease (inhibition) [9] was 8.9% (inactive) and the viability decrease (inhibition) [10] was 1.3% (inactive). For the same molecule, the red/green cell ratio (normalised) [11] was 0.89 (inactive), the normalised cell number [11, 15] was 0.95 and the normalised cell number [11, 16] was 0.84. For the same molecule, the fold change [12, 17] was 0.883 (inactive) and 0.898 (inactive), the fold change [12, 18] was 0.921 and 0.472 and the cell count [12, 19] was 8650 and 7930. The cell count [12, 20] was 9790 and 8830, the z-score [13, 21] was -0.205 (inactive) and the z-score [13, 22] was -0.173. For the same molecule, the remaining NAD [14] was 10 nM (inactive).
For `O=C(N/N=C/c1ccc([N+](=O)[O-])o1)c1ccc(O)cc1`, the survival [1] was 8.5 (inactive), the parasite load remaining [2] was -8.11% (inactive) and 25.6% (inactive) and the viability [2] was 21.5% and 60.5%. For the same molecule, the nuclear beta-catenin stimulation ([3]; at 10 µM) was 18.2% (inactive), the nuclear beta-catenin stimulation ([3]; stimulation, at 2 µM) was 2% and the insulin secretion stimulation [4] was -3% (inactive). For the same molecule, the viability decrease [5] was 99.5% (active), the tube area decrease [6] was 26.5% (inactive) and the GLP1 secretion stimulation [7] was 5.1% (inactive). The inhibition of viability [8] was 102% (active), the viability decrease (inhibition) [9] was 67.8% (active) and the viability decrease (inhibition) [10] was 81.1% (active). For the same molecule, the red/green cell ratio (normalised) [11] was 0.78 (inactive), the normalised cell number [11, 15] was 1.11 and the normalised cell number [11, 16] was 0.87. The fold change [12, 17] was 0.844 (inactive), the fold change [12, 18] was 1.92 and the cell count [12, 19] was 3090. The cell count [12, 20] was 3660, the z-score [13, 21] was -3.44 (inactive) and the z-score [13, 22] was -1.34. For the same molecule, the remaining NAD [14] was 10 nM (inactive).
